Data on six compounds can be found in PubChem BioAssay.

Calls of active or inactive are those of the source.

The test system of test [1] is Plasmodium falciparum Sir2 (PF13_0152, Sir2A). The test can be described thus: Plasmodium falciparum Sir2A binding compounds – biochemical, small-molecule microarray, 635 nm fluorescence, primary screen (AID 1098).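 Also: score merges spot fluorescence intensity with its signal-to-noise ratio.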 The conditions noted are these: fluorescence 635 nm, higher = more signal.
A short description of test [2]: probe aDKK1 binding to arrayed compounds – biochemical, biotinylated probe, 635/667 nm fluorescence, primary screen (AID 1099).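 Also: score merges 667nm spot fluorescence with signal to noise across triplicate slides.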 The following applies: small-molecule microarray, higher = more signal.
A short description of test [3]: probe aCHRDL2 binding to arrayed compounds – biochemical, biotinylated probe, 635/667 nm fluorescence, primary screen (AID 1100). The following applies: small-molecule microarray, higher = more signal.
Test [4] in a line: change in splice reporter luminescence, either direction, cell-based, HEK293, spliceosome inhibition project, primary screen (AID 1101).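 Also: HEK293 cells carrying a splicing-competent luciferase reporter gene; test concentration not given here.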 The following applies: HEK293 splicing luciferase reporter, 24 h, higher = more signal, called active from +8 up or from −8 down. Background: A reporter such as luciferase makes a cellular process visible.
For test [5], the target named is Fibroblast growth factor 10 (Homo sapiens) (UniProt O15520). Description: compounds binding fibroblast growth factor 10 – biochemical, small-molecule microarray, 635 nm fluorescence, primary screen (AID 1102). The following applies: FGF10 binding, fluorescence 635 nm, higher = more signal.
The subject of test [6] is glycogen synthase kinase-3 (GSK3A per assay name; protocol says GSK3B). The test can be described thus: compounds binding glycogen synthase kinase-3 – biochemical, small-molecule microarray, 635 nm fluorescence, GSK3A, primary screen (AID 1103). Also: the record names both GSK3A and GSK3B. The conditions noted are these: fluorescence 635 nm, higher = more signal.
The target in test [7] is Epidermal growth factor receptor (Homo sapiens) (UniProt P00533). The test can be described thus: compounds binding epidermal growth factor receptor – biochemical, small-molecule microarray, 635 nm fluorescence, primary screen (AID 1104).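 Also: score merges 667 nm emission intensity with spot signal to noise over triplicate slides.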 The following applies: EGFR binding, higher = more signal.
Test [8] has as its target Follistatin-related protein 3 (Homo sapiens) (UniProt O95633). Description: compounds binding follistatin-related protein 3 – biochemical, small-molecule microarray, 635 nm fluorescence, primary screen (AID 1105).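 Also: score merges emission near 667 nm and signal to noise per printed spot across three slides.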 The conditions noted are these: FSTL3 binding, higher = more signal.
Test [9] has as its target Dickkopf-related protein 1 (Homo sapiens) (UniProt O94907). The test can be described thus: small molecules binding DKK1 protein – biochemical, small-molecule microarray, 635 nm fluorescence scan, primary screen (AID 1106).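 Also: score merges emission near 667 nm with signal to noise over three replicate slides.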 The following applies: higher = more signal.
The test system of test [10] is Inhibin beta A chain (activin A). Description: small molecules binding activin A – biochemical, small-molecule microarray, 635 nm fluorescence scan, primary screen (AID 1107).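 Also: mouse activin A protein probed at 4.33 µg/mL on printed slides; score merges bound-protein fluorescence near 667 nm with spot signal-to-noise.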 The following applies: INHBA, higher = more signal.
Test [11] has as its system Human papillomavirus type 1a protein E7 (residues 44-93). Description: small molecules binding HPV E7 44-93 – biochemical, small-molecule microarray, residues 44-93, 635 nm fluorescence, primary screen (AID 1108).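 Also: E7 fragment applied at 1 µg/mL in TBST for 1 h at 4 C; score combines spot fluorescence with its signal to noise ratio.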 The conditions noted are these: fluorescence 635 nm, higher = more signal.
Test [12] is described as follows: hepatitis C replication reporter changes, two-sided – Huh7 cells, luciferase reporter, HCV replication inhibitor project, primary screen (AID 1109).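 Also: huh7 hepatoma cells harbouring a luciferase neomycin HCV replicon reporter; luciferase luminescence as measure of HCV replicon replication; test concentration not given here.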 The conditions noted are these: Huh7 HCV replicon luciferase reporter, 48 h; higher = more signal.
For test [13], the target named is Left-right determination factor 2 (Homo sapiens) (UniProt O00292). Description: small molecules binding LEFTY2 protein – biochemical, small-molecule microarray, 635 nm fluorescence scan, primary screen (AID 1110). The following applies: higher = more signal.
In test [14] the target is Calmodulin-1 (Homo sapiens) (UniProt P0DP23). Description: small molecules binding calmodulin-1 with EGTA – biochemical, small-molecule microarray, Cy5-labelled CALM1, profiling panel (AID 1111).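 Also: labelled calmodulin applied in Tris saline Tween buffer holding calcium plus EGTA and DTT.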 The conditions noted are these: Cy5-CALM1 binding fluorescence, higher = more signal.
Test [15] has the same target. Description: small molecules binding Ca-loaded calmodulin-1 – biochemical, small-molecule microarray, Cy5-labelled CALM1, plus calcium, artefact control for SMM control-protein annotation, profiling panel (AID 1112).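 Also: score merges spot fluorescence with signal to noise from triplicate slides.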 The conditions noted are these: Cy5-CALM1 binding fluorescence, higher = more signal.
Test [16] in a line: probe aWnt5a binding to arrayed compounds – biochemical, biotinylated probe, 635/667 nm fluorescence, primary screen (AID 1113).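 Also: score merges 667 nm fluorescence intensity with signal-to-noise per printed feature.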 The conditions noted are these: small-molecule microarray, higher = more signal.
Test [17] can be described thus: probe aShh binding to arrayed compounds – biochemical, biotinylated probe, 635/667 nm fluorescence, primary screen (AID 1114).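 Also: probe is biotin-labelled aShh protein from a stem cell growth factor screen; measures binding of labelled protein to compounds printed on the slide; score merges feature fluorescence at 667 nm with signal-to-noise.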 The following applies: small-molecule microarray, higher = more signal.
Test [18] in a line: probe aNog binding to arrayed compounds – biochemical, biotinylated probe, 635/667 nm fluorescence, primary screen (AID 1115).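 Also: probe is biotinylated aNog protein used at 0.15 µg/mL for 1 h at 4 C; z-score combines 667 nm fluorescence of each spot with its signal to noise.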 The following applies: small-molecule microarray, higher = more signal.
Test [19] deals with Torsin-1A-interacting protein 1 (Homo sapiens) (UniProt Q5JTV8). Description: compound microarray binding of lysate hLAP1 – cell lysate, small-molecule microarray, COS7 lysate, 635/667 nm fluorescence, primary screen (AID 1116). The conditions noted are these: 635 nm fluorescence, higher = more signal.
In test [20] the target is Alpha-bungarotoxin (Bungarus multicinctus) (UniProt P60615). Description: compounds binding labelled alpha-BTX control protein – biochemical, small-molecule microarray, Alexa647 label, 635/667 nm fluorescence, artefact control for SMM control protein annotation, profiling panel (AID 1117). The following applies: alpha-BTX-A647 binding fluorescence, higher = more signal.
Chain of Alpha-bungarotoxin (Bungarus multicinctus) (P60615 whole entry, looked up): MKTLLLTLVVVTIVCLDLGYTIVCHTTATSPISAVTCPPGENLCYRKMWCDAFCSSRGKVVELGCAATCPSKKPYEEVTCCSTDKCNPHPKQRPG

Chain of Dickkopf-related protein 1 (Homo sapiens) (O94907 whole entry, looked up): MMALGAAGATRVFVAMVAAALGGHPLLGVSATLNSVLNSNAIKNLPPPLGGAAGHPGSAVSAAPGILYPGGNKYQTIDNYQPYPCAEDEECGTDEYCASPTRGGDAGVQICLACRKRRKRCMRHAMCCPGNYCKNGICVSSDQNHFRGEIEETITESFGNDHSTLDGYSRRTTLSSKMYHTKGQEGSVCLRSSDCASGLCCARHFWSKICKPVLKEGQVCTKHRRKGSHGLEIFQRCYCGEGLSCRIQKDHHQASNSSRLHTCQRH
Chain of Epidermal growth factor receptor (Homo sapiens) (P00533 whole entry, looked up): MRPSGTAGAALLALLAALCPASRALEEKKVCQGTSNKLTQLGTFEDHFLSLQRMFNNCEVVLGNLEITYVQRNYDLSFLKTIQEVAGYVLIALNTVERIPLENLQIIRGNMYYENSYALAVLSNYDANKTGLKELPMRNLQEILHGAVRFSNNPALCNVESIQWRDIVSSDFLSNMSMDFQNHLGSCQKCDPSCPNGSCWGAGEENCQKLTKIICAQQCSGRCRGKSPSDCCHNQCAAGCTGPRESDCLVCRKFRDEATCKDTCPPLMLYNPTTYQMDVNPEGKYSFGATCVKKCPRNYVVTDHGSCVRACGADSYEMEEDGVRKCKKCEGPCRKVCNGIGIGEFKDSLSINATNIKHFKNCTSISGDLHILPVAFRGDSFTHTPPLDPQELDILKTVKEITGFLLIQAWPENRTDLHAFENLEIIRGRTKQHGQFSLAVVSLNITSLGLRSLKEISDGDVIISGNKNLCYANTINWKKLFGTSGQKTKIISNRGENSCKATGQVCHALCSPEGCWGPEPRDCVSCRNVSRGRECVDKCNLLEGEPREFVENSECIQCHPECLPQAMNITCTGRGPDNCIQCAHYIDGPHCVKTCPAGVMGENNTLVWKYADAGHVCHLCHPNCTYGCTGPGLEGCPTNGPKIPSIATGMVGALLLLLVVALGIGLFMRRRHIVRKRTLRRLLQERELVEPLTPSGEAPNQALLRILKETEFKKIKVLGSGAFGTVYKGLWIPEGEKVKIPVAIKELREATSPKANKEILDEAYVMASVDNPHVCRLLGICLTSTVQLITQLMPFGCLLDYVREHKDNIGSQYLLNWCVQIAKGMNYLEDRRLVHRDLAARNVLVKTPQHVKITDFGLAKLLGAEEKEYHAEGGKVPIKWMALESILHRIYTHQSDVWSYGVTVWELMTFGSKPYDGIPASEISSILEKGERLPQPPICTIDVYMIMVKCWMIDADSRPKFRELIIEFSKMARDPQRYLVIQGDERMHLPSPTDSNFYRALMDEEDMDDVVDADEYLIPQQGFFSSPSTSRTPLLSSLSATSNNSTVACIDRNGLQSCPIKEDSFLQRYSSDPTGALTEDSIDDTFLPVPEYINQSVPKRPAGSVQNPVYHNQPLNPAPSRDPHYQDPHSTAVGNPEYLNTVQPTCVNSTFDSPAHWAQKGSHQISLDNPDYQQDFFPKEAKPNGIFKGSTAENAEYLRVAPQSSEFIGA
Chain of Follistatin-related protein 3 (Homo sapiens) (O95633 whole entry, looked up): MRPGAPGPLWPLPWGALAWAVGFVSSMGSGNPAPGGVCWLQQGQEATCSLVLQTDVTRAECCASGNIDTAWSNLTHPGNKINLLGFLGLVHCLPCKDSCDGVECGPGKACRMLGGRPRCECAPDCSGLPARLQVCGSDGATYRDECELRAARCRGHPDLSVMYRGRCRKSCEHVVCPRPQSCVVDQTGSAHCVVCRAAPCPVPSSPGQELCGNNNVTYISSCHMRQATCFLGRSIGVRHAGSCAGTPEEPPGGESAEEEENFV
Chain of Left-right determination factor 2 (Homo sapiens) (O00292 whole entry, looked up): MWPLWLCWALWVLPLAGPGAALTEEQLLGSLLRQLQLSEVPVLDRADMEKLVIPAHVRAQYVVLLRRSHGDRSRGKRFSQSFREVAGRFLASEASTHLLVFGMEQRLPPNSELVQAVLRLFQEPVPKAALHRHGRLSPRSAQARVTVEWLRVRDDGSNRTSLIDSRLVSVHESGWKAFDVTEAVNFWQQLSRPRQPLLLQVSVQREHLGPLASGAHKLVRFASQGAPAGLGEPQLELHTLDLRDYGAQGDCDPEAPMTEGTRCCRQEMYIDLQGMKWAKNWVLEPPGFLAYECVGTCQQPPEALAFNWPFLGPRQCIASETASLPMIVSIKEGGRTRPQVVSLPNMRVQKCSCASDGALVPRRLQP
Chain of Torsin-1A-interacting protein 1 (Homo sapiens) (Q5JTV8 whole entry, looked up): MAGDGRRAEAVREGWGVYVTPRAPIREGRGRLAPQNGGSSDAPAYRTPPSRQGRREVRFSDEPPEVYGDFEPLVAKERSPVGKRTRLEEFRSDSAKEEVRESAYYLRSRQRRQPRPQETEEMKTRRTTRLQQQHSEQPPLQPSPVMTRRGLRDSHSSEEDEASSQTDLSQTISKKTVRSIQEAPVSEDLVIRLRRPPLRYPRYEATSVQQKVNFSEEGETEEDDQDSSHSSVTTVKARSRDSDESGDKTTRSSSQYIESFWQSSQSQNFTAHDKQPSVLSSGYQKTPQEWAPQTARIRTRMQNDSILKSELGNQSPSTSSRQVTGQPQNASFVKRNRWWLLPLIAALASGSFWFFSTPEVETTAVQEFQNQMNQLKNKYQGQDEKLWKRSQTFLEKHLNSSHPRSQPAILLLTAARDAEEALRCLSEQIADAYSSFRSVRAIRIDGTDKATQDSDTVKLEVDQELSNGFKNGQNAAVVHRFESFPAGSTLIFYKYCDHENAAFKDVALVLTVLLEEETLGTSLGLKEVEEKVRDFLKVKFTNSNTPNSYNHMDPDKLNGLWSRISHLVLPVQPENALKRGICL
Chain of Fibroblast growth factor 10 (Homo sapiens) (O15520 whole entry, looked up): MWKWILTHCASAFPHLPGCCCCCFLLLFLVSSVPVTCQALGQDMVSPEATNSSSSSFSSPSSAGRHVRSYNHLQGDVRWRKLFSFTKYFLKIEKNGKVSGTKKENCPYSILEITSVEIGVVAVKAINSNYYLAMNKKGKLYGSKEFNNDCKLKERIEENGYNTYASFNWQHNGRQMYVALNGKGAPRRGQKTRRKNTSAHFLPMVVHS

For `CCCNC(=O)[C@@]1(C)c2ccccc2C(=O)N(Cc2cc(C(F)(F)F)cc(C(F)(F)F)c2)[C@H]1c1ccc(CO)cc1`, the composite z-score in [1] is 0.0609; in test [2], 0.21; in test [3], 0.608; in test [5] it was -0.0617; in test [6], -0.196; in test [7], -0.708. Moreover, the composite z-score was -0.808 in test [8]; -0.408 in test [9]; -0.605 in test [10]; 1.23 in test [11]; -0.657 in test [13]; 0.0189 in test [14]. In addition, the composite z-score in [15] is 0.168; in test [16], 0.0377; in test [17], -0.297; in [18] it was -0.158; in test [19], 1.61; in test [20], 0.919. The z-score is -0.542 (inactive) in test [4] and -1.16 in test [12].
Consider `CC(C)(C)OC(=O)CC[C@@]1(C(N)=O)N=C(c2ccc(OCCCO)cc2)O[C@@H]1c1ccccc1N=[N+]=[N-]`, for which the composite z-score is 1.73 in test [1]; 0.751 in test [2]; 0.83 in test [3]; 1.46 in test [5]; 1.22 in test [6]; -0.0882 in test [7]. Besides, the composite z-score was 0.616 in [8]; -0.103 in test [9]; 0.988 in test [10]; 1.2 in [11]; -0.038 in [13]; 1.03 in [14]. The composite z-score in [15] is 0.774; in test [16], -0.0125; in test [17], 0.0796; in [18] it was -0.504; in test [19], 1.12; in test [20], 1.22. Also, the z-score in [4] was -0.809 (inactive); in test [12], 3.02.
For the compound `CN(C)CCCC[C@@H]1NC(=O)[C@H]2C[C@@H](C(=O)NCCCCCNC(=O)CS)[C@@H](c3ccc(O)cc3)N2C1=O`, the composite z-score is 0.133 in [1]; 0.0417 in [2]; 0.308 in [3]; -1.2 in [5]; -0.53 in test [6]; -0.483 in test [7]. Besides, the composite z-score in test [8] is -1.39; in test [9], -0.653; in [10] it was 0.0182; in test [11], -0.781; in test [13], -1.34; in test [14] it was -0.0462. Further, the composite z-score in test [15] was 0.586; in test [16], -0.124; in test [17], -0.0396; in [18] it was -0.0793; in [19], 0.172; in test [20], 0.808. Further, the results for the z-score in test [4] and in test [12] were 1.1 (inactive) and 0.579, respectively.
`CCOC(=O)N1C(c2ccc(OCCCO)cc2)=NC(C(=O)OC)N1C(=O)OCC` (stereo not given): the composite z-score is 0.587 in test [1]; -0.164 in test [2]; 0.0258 in test [3]; 0.909 in test [5]; 1.28 in [6]; 0.431 in test [7]. Further, the composite z-score in test [8] is 1.39; in [9], 0.471; in [10], -0.298; in test [11] it was 1.38; in test [13], 0.537; in test [14], 1.25. In addition, the composite z-score was 0.127 in [15]; -0.0685 in test [16]; -0.279 in test [17]; 0.0036 in test [18]; 0.935 in test [19]; 0.439 in test [20]. For the same compound, the results for the z-score in [4] and in test [12] were -0.641 (inactive) and -3.72, respectively.
Regarding `CCCC[C@@H]1C[C@H]1[C@@H](NC(=O)c1ccco1)c1ccccc1`, the composite z-score in test [1] was -1.69; in test [2] it was -0.145; in test [3], 1.01; in [5], -1.01; in test [6], -1.31; in [7], -2.01. Moreover, the composite z-score in test [8] is -1.63; in test [9], -2.05; in test [10] it was 0.735; in test [11], -1.35; in test [13] it was -2.75; in test [14] it was -0.352. Moreover, the composite z-score was 0.479 in test [15]; -0.258 in [16]; 0.108 in test [17]; -0.218 in test [18]; -1.63 in test [19]; -0.703 in test [20]. The z-score is 0.00344 (inactive) in [4] and -2.26 in test [12].
On to `CN(C)CCCC[C@@H]1NC(=O)[C@@H]2C[C@H](C(=O)NCCCCCN)[C@H](c3ccc(O)cc3)N2C1=O`, for which the composite z-score was 0.016 in test [1]; 0.442 in test [2]; 0.916 in test [3]; -0.008 in [5]; 0.31 in test [6]; -0.912 in test [7]. Further, the composite z-score in [8] was -1.25; in test [9], -0.722; in [10] it was -0.273; in test [11] it was 0.0063; in [13] it was -0.93; in test [14] it was 1.99. Besides, the composite z-score in [15] is 1.42; in [16], -0.208; in test [17], -0.026; in test [18], 0.262; in test [19] it was 0.777; in test [20], 1.19. Also, the values for the z-score in [4] and in test [12] were -0.159 (inactive) and 0.285, respectively.
